Test results: ChEMBL document CHEMBL4808148, “HDAC6 screening dataset using tau-based substrate in an enzymatic assay yields selective inhibitors and activators” (2021)
Where “and” joins values, the source holds several entries; their conditions need not be identical. Equal entries are not always repeated. Among all 5,600 compounds or so, about 150 (2.7%) showed an effect of 50% or more. What follows is part of a selection rich in strong results, with near analogues and random picks from the rest.

Assays:
[1] = molecular target: T1, Protein deacetylase HDAC6 (Homo sapiens) (UniProt Q9UBN7); conditions: at 10 µM
T1 sequence (whole entry): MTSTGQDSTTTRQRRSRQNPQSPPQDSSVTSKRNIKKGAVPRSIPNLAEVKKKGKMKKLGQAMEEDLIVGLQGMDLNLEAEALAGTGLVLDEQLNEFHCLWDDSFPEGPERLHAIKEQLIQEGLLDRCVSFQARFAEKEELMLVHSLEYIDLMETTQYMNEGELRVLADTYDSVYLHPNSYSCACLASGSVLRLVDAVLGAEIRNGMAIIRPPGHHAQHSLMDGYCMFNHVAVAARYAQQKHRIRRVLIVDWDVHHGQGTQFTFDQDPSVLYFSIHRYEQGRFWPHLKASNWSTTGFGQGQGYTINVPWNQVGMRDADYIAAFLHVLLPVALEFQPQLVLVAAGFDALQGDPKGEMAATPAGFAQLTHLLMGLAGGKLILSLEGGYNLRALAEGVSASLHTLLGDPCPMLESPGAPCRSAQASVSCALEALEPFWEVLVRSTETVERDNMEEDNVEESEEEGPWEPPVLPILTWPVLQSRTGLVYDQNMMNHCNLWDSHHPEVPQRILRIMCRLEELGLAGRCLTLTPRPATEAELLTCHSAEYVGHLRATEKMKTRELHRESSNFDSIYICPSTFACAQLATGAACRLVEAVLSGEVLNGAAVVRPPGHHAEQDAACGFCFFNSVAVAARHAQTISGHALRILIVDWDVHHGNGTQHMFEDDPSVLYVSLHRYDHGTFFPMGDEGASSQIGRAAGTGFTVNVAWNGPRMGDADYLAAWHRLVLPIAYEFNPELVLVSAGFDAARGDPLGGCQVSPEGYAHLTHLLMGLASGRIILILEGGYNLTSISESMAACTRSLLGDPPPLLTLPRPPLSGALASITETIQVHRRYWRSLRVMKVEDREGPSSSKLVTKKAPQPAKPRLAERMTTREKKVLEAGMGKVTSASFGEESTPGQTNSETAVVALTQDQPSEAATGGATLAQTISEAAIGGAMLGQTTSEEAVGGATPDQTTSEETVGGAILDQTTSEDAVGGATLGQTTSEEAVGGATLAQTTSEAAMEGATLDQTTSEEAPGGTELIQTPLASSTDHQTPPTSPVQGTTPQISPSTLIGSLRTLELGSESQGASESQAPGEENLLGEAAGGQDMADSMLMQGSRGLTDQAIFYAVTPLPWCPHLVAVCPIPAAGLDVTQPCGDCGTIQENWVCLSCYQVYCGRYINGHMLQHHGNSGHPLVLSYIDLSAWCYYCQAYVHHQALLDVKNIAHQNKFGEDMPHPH

[2] = molecular target: Protein deacetylase HDAC6 (Homo sapiens) (UniProt Q9UBN7); conditions: at 10 µM; remark: listed apart in the source

Row | Molecule | inhibition [1] | inhibition [2] [%]
1 | CC(=O)SCCC(=O)N1C(C)CCCC1C(=O)O (stereo unspecified) | 7.82% | 
2 | SEVELAMER HYDROCHLORIDE, CHEMBL1201492 |  | -4.03
3 | CC(C)c1c2cc(-c3ccnc(N[C@H]4CC[C@H](NC5CCOCC5)CC4)n3)ccc2nn1C | 1.08% | 
4 | O=C(NCc1cccc(O)c1)Nc1nc(-c2ccncc2)cs1 | -5.89% and -0.86% | 
5 | Cc1c(NC(=O)c2cc3c(s2)CCCC3)cccc1-c1cn(C)c(=O)c(Nc2ccc(C3C(=O)N(C)CCN3C)cc2)n1 (racemic) | -2.69% | 
6 | CN1CCN(c2cccc(Nc3nc4c(-c5ccc(S(C)(=O)=O)cc5)cccn4n3)c2)CC1 | -1.82% | 
7 | O=C(O)c1ccccc1S | -3.38% | 
8 | CC/C(=C(/CC)c1ccc(OP(=O)(O)O)cc1)c1ccc(OP(=O)(O)O)cc1 | -0.19% | 
9 | Cc1cc(O)c2c(c1)C(=O)c1cc(O)cc(O)c1C2=O | 90.2% | 
10 | CS(=O)(=O)c1ccc(-c2cn3ccccc3n2)cc1 | 78.9% | 
11 | N=C(N)NC(=O)c1nc(Cl)c(N)nc1N | -8.95% | 
12 | COc1ccc(-c2cnc3c(-c4cccc5ncccc45)cnn3c2)cc1 | -5.32% and -3.01% | 
13 | CC(C)Oc1ccc(-c2cnc3c(-c4ccnc5ccccc45)cnn3c2)cc1 | -1.97% | 
14 | COc1cc(O)c(C(=O)c2ccccc2)cc1S(=O)(=O)O | 2.56% | 
15 | COCCOc1cnc2ccn([C@H](C)c3nnc4c(F)cc(-c5cnn(C)c5)cn34)c(=O)c2c1 | -3.49% | 
16 | CS(=O)(=O)Nc1ccc(-c2coc3cc(OCc4cccc(C(=O)O)c4)ccc3c2=O)cc1 | 57.5% | 
17 | CC(C)(C)c1ccc(-c2nc3ccccc3[nH]2)cc1 | 94% | 
18 | CC(=O)N(O)[C@@H]1c2cc(C#N)ccc2OC(C)(C)[C@H]1O | -2.08% | 
19 | COc1cc(CNC(=O)CCCC/C=C/C(C)C)ccc1O | -2.58% | 
20 | CCOC(=O)[C@H](CCc1ccccc1)N[C@@H](C)C(=O)N1Cc2cc(OC)c(OC)cc2C[C@H]1C(=O)O | -3.25% | 
21 | CC1CCC2C(C)(C)C3CC12CCC3(C)O (stereo unspecified) | 3.35% | 
22 | O=[Si]=O.O=[Si]=O.O=[Si]=O.O=[Si]=O.[O]=[Mg].[O]=[Mg].[O]=[Mg] | 97.2% | 
23 | O=C(/C=C/c1ccccc1)NC(NC(=S)Nc1cccc2cccnc12)C(Cl)(Cl)Cl (stereo unspecified) | 3.55% | 

Row | Molecule | inhibition [1] | inhibition [2] [%]
24 | CC(=O)Nc1ccc(OC(C)=O)cc1 | -1.45% | 
25 | CCS(=O)(=O)N(C)[C@H]1c2cc(C#N)ccc2OC(C)(C)[C@@H]1O | -5.99% | 
26 | NC(=O)c1ccc(F)c2c1C[C@@H](N(C1CCC1)C1CCC1)CO2 | -7.93% | 
27 | N=C1N[C@H]2[C@H](CS[C@H]2CCCCC(=O)O)N1 | 1.67% | 
28 | O=C(CCCS)NC1CCN(C(=O)COc2ccc(Cl)cc2Cl)CC1 | 7.84% | 
29 | O=[N+]([O-])c1cn2c(n1)OC[C@@H](OCc1ccc(-c3ccc(OC(F)(F)F)cc3)nc1)C2 | 4.86% | 
30 | Cc1cc(/C=C2\SC(=O)N(c3ccccc3)C2=O)c(C)n1-c1cccnc1 | 66.1% | 
31 | O=C(NO)c1cnc(N2CCN(S(=O)(=O)c3ccc4ccccc4c3)CC2)nc1 | 96.2% | 
32 | NC[C@H]1O[C@H](O[C@H]2[C@H](O)[C@@H](O[C@H]3O[C@H](CO)[C@@H](O)[C@H](N)[C@H]3O)[C@H](N)C[C@@H]2N)[C@H](N)C[C@@H]1O | -5.82% | 
33 | c1cnc(NCc2ccc(CNc3ncccn3)cc2)nc1 | 0.03% | 
34 | CCCCCCCCC(=O)N[C@H](CN1CCCC1)[C@H](O)c1ccc2c(c1)OCCO2 | 6.86% | 
35 | CS(=O)(=O)OC[C@H](O)[C@@H](O)COS(C)(=O)=O | 2% | 
36 | NC1CCC(N[C@@H]2C[C@H]2c2ccccc2)CC1 (stereo partly specified) | -0.23% | 
37 | O=C(Nc1cnc(Cl)nc1)c1ccc(F)c(F)c1 | -4.2% | 
38 | O=C(NNc1ccccc1)c1ccncc1 | -5.35% | 
39 | C[C@]12CC[C@@H](O)C[C@@H]1CC[C@@H]1[C@@H]2CC[C@]2(C)C(c3ccccc3)=CC[C@@H]12 | -2.46% | 
40 | CC(C)(CCCCCC(O)CCCCCC(C)(C)C(=O)O)C(=O)O | 1.13% | 
41 | O=C(Nc1ccc(Cl)cc1)Nc1ccc(Cl)c(Cl)c1 | -2.56% | 
42 | COc1cc(NC(=O)c2ccccn2)ccc1Cl | 94.4% | 
43 | CCCCC/C=C\C/C=C\CCCCCCCC(=O)NCCCC(=O)O | 3.98% | 
44 | CN[C@@H](CCCNC(=N)N)C(=O)O | -8.08% | 
45 | O=C1NC(=S)NC(=O)C1C(=O)Nc1ccccc1 | 95% | 
46 | Cc1ccc(-c2nn(C(C)(C)CNC(=O)c3ncccc3C)c3ncnc(N)c23)cc1 | 6.88% | 
